# USP7 block – inhibitors of human USP7 deubiquitinase; 0.3% of 47,000 active; purified USP7, Ub-rhodamine cleavage fluorescence; Q93009; inhibition, % at 20 µM
# USP10 inh – human USP10 deubiquitinase inhibition. 1.1% of 47,000 active. Q14694. AID 1645856. purified USP10, Ub-rhodamine fluorescence, 60 min. inhibition, % at 20 µM
# UCHL1 block – inhibitors of human UCHL1 deubiquitinase | purified UCHL1, Ub-rhodamine cleavage fluorescence | inhibition, % at 20 µM | P09936 | 0.2% of 47,000 active
# Target sequence (P09936 whole entry, looked up): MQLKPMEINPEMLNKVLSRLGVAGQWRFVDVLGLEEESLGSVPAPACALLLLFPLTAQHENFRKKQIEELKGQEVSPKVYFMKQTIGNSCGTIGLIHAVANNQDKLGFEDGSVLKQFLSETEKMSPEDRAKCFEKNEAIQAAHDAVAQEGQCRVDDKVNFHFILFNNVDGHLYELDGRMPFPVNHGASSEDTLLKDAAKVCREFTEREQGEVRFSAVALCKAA
# USP8 inh – inhibitors of human USP8 deubiquitinase; inhibition, % at 20 µM; AID 1645853; P40818; 4.2% of 47,000 active; purified USP8, Ub-rhodamine cleavage fluorescence, 30 min
# The depositor's hits bear a star; . = not tested or not shown. The list is not random: actives were taken first. Their share in the collection is about 4.6%. Rule as the data show it: active = inhibition above about 30%; inactive = the rest.
SMILES,USP7 block,USP10 inh,UCHL1 block,USP8 inh
Cc1ccccc1NC(=O)Cn1cc(-c2noc(-c3ccccc3)n2)nc1C,4.7,9.3,-0.1,7.3
O=c1ccn(-c2ccccc2)nc1-c1nc(-c2ccc(Br)cc2)no1,4.7,0.0,4.2,62.1*
Cc1ccc2oc(=O)c(S(=O)(=O)N3CCCCC3)cc2c1,-4.6,-2.6,1.3,21.1
CCCn1c(=O)c2sccc2n2c(CCC(=O)N3CCc4ccccc4C3)nnc12,2.9,1.7,2.2,87.4*
CC(C)(C)c1ccc(C(=O)Nc2ccc(O)c(-c3nc4cnccc4o3)c2)cc1,3.1,4.8,1.9,61.3*
O=C(Nc1nc2c(s1)CCC2)C1CCN(S(=O)(=O)c2ccc3c(c2)CCCC3)CC1,-19.7,11.1,3.9,36.0*
O=C(Nc1ccc(Cn2cnc(-c3nc(-c4ccccc4)no3)c2)cc1)c1ccccc1F,16.5,21.4,11.2,46.8*
COc1cccc(C2c3[nH]c4ccccc4c3C[C@@H]3C(=O)N(Cc4ccco4)CC(=O)N23)c1 (stereo not given in full),-0.1,-12.2,-0.2,-1.3
Cn1c(=O)c(C(=O)Nc2ccc(Br)cc2)nc2ccccc21,-12.9,8.3,25.9,76.6*
COc1ccc(NC(=O)Cn2cc(S(=O)(=O)Cc3ccccc3)c3ccccc32)c(OC)c1,11.4,15.2,0.9,32.7*
Cc1nn(-c2ccc(Cl)cc2)c2[nH]c(=O)c(CNc3ccc4c(c3)OCCO4)cc12,29.6,18.0,11.2,79.7*
COc1ccc(NC(=O)Cn2c(=O)n(CCC(=O)NC3CCCC3)c(=O)c3ccccc32)cc1Cl,-1.7,0.2,0.8,-5.5
Cc1nnc(NC(=O)C2CCN(S(=O)(=O)c3ccc4c(c3)CCC4)CC2)o1,2.0,1.2,2.5,-91.6
O=C(NCc1ccco1)c1ccc2c(c1)N(Cc1cccc(Cl)c1)C(=O)c1ccccc1S2,14.7,2.3,1.4,13.0
Cc1ccc(S(=O)(=O)CC(CN2CCCC2)N2CCCC2)cc1 (stereo not given),-0.5,-9.5,-3.9,4.0
COc1cc(OC)cc(C(=O)NCCSc2ncc(-c3ccccc3)[nH]2)c1,0.2,2.1,3.5,0.9
CN1C(=O)[C@H]2CN(c3ncccn3)C[C@H]2C12CCN(Cc1cccc(Cl)c1)CC2,-5.7,-5.6,-3.3,-73.4
Cc1nn(-c2ccccc2)c2c1N=C1C(Cl)=CC(Cl)=CN1C21C(=O)Nc2ccccc21 (stereo not given),65.3*,3.5,14.9,93.7*
Cc1ccc(-c2nc3c(c(=O)c4ccccc4n3C)c(=O)n2-c2ccc(F)cc2)cc1,.,4.1,-3.2,-2.2
CCc1ccc(-n2ccc(=O)c(-c3nc(-c4cccc(F)c4)no3)n2)cc1,-14.8,4.4,-4.1,33.6*
CCOc1ccc(C(=O)N2CCC(Nc3cccnc3)C2)cc1 (stereo not given),-15.0,-6.7,-7.0,49.0*
Cc1ccccc1-c1noc(-c2cn(Cc3ccc(NC(=O)Cc4ccccc4)cc3)cn2)n1,-2.4,14.6,0.2,37.5*
COc1ccccc1CNC(=O)CCCCn1c(=O)c2ccccc2n(Cc2cc(=O)n3c(C)cccc3n2)c1=O,-3.3,-0.1,7.2,44.9*
Cc1ccc(-c2cc(-c3ccc(F)cc3)[nH]c(=O)c2C#N)cc1,9.1,18.7,1.3,8.6
O=C(c1ccccc1)N1CCN(C(=O)c2cc(-c3cccnc3)n[nH]2)CC1,-0.7,0.1,-2.2,5.9
SMILES,USP7 block,USP10 inh,UCHL1 block,USP8 inh
CC(C)Cc1nc2sc3c(SCC(=O)Nc4ccc(Br)cc4)ncnc3c2c2c1COC(C)(C)C2,-1.7,-2.4,-4.2,-3.0
O=C(CN1CCN(c2ccc(C(F)(F)F)cn2)CC1)Nc1ccc(Cl)cc1C(=O)c1ccccc1Cl,-17.5,-8.7,-14.9,-41.4
Cc1cc(NC(=O)C2CCCN(c3nnc4ccccn34)C2)ccc1F (stereo not given),-2.9,-1.3,3.6,18.4
COc1cccc2cc(C(=O)Nc3nc(-c4ccncc4)cs3)oc12,48.8*,47.9*,11.2,48.7*
O=C(Cn1cc(S(=O)(=O)Cc2ccccc2)c2ccccc21)NCCC1=CCCCC1,4.3,12.3,1.6,-5.7
Cc1nn(-c2cccc(C(F)(F)F)c2)c2c1C(c1ccccc1)N1C=C(Cl)C=C(Cl)C1=N2 (stereo not given),3.3,0.2,-0.6,-106.2
CC(C)(C)c1ccc(Cn2nnc3c(=O)[nH]c(C4CCN(S(=O)(=O)c5ccc(S(=O)(=O)NC6CC6)cc5)CC4)nc32)cc1,13.9,29.0,10.5,32.6*
